Data taken from PubChem BioAssay (NCI).
Several values for one entry are separate records, joined by “and”; a condition that tells them apart may be missing. Equal entries are not always repeated. The panel holds about 83,000 compounds, 20% with a hit somewhere; the sample as a whole holds those more often.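 Compound tested at a single concentration for 48 hours in 96-well plates; a percent growth value below 10 was scored as active.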 Activity calls are given as the source filed them.

Assays:
Experiment in all cases: NCI-60 one-dose screen, 48 h (100 = growth as untreated, 0 = no growth, -100 = all killed)
Settings in all cases: 10 µM unless noted
[1] = tested on: SR leukemia
[2] = tested on: RPMI-8226 leukemia
[3] = tested on: OVCAR-8 ovarian
[4] = tested on: OVCAR-5 ovarian
[5] = tested on: OVCAR-4 ovarian
[6] = tested on: SK-OV-3 ovarian
[7] = tested on: IGROV1 ovarian
[8] = tested on: OVCAR-3 ovarian
[9] = tested on: HS 578T breast
[10] = tested on: NCI/ADR-RES ovarian

Measured: growth

CC(C)(C)OC(=O)N1C/C(=C\c2ccc(F)cc2)C(=O)/C(=C/c2ccc(F)cc2)C1
active: [1] -11.1% | [2] -15.4% | [3] -68.3% | [4] -81.9% | [5] -9.66% | [6] 0.0941% | [7] -56.8% | [8] -90% | [9] -6.73% | [10] -56.8%

CN(C)CCCc1ccc(Nc2cnn(C)c(=O)c2Cl)cc1
inactive: [1] 62.2% | [2] 102% | [3] 106% | [4] 126% | [5] 100% | [6] 131% | [7] 104% | [8] 105% | [9] 105% | [10] 109%

Cc1ccc(S(=O)(=O)N(CCn2ccnc2[N+](=O)[O-])CCn2ccnc2[N+](=O)[O-])cc1
inactive: [1] 94.2% | [2] 102% | [3] 101% | [4] 103% | [5] 107% | [6] 109% | [7] 109% | [8] 124% | [9] 103% | [10] 104%

COc1ccc(N=Nc2c(N)nn3c(N)c(C#N)c(-c4ccccc4)nc23)cc1
inactive: [1] 73.8% | [2] 13.8% | [4] 72.8% | [6] 13.1% | [7] 20.8%
active: [3] 8.3% | [5] -13.4% | [8] -6.99% | [9] -0.615% | [10] 6.35%

CC(C)(C)c1ccc(OCc2nc3ccccc3n2-c2cccc(N)c2)cc1
inactive: [1] 26.3% and 92.3% | [2] 48.3% and 110% | [3] 72.3% and 110% | [4] 85.7% and 111% | [5] 49.6% and 105% | [6] 103% and 107% | [7] 65.7% and 108% | [8] 53.1% and 128% | [9] 53.9% and 96.3% | [10] 50.2% and 101%

O=c1ccc(Cn2c(C(F)(F)F)cc3c(Cl)ncnc32)c[nH]1
inactive: [2] 81.1% | [4] 126% | [6] 119% | [10] 61.3%
active: [1] -53.9% | [3] 0.681% | [5] -2.63% | [7] -67.4% | [8] -20% | [9] -14.4%

NNc1ncnc2sc3c(c12)CCN(Cc1ccccc1)C3
inactive: [1] 40.1% | [2] 39.3% | [3] 20% | [4] 70.6% | [5] 28.6% | [6] 72.3% | [7] 83.2% | [8] 13.4% | [9] 72.3% | [10] 35.3%

C/C(=N\Nc1ccc(C(=O)O)cc1)c1cnn(-c2cc(=O)[nH]c3ccc(C)cc23)c1C
inactive: [1] 88.6% | [2] 85.1% | [3] 104% | [4] 99.2% | [5] 94.6% | [6] 94.3% | [7] 112% | [8] 98.9% | [9] 92.5% | [10] 101%

Nc1nc2cc(-c3ccc4ncnc(NCc5ccccc5)c4c3)ccc2o1
inactive: [2] 10.6% | [4] 22.1%
active: [1] -44.9% | [3] 2.26% | [5] -75.2% | [6] -5.93% | [7] -68.5% | [8] -31.5% | [9] -34.8% | [10] 2.3%

O=C1Nc2ccccc2/C1=C\c1ccc(OCC(=O)c2ccc(Br)cc2)cc1
inactive: [1] 36.3% | [2] 49.2% | [3] 69.6% | [4] 93.2% | [5] 58.2% | [6] 101% | [8] 77.5% | [9] 84.5% | [10] 47.8%

CC(C)C[C@H](NC(=O)[C@@H]1CCCCCCCCCCC(=O)N[C@@H](CC(=O)N2CCC[C@@H]2C2CCCC2)C(=O)N1)B(O)O
active: [1] -14.3% | [3] -17.4% | [4] -36.8% | [5] -13% | [6] -7.33% | [7] -58.2% | [8] -46.5% | [9] 3.6% | [10] 1.84%
inactive: [2] 22%

O=C(O)CC1S/C(=N/N=C/c2nc3ccccc3s2)NC1=O (centres undefined)
inactive: [1] 79.8% | [2] 88.8% | [3] 98.5% | [4] 123% | [5] 82.1% | [6] 122% | [7] 103% | [8] 88.4% | [9] 90.9% | [10] 99.3%

Cn1ncc2c(N)nc(Oc3ccccc3-c3ccccc3)nc21
active: [1] -4.14% | [10] -9.01%
inactive: [2] 19.4% | [3] 36.2% | [4] 66.8% | [5] 58.3% | [6] 110% | [7] 38.6% | [8] 27.9% | [9] 40.9%
